Experimental data taken from PubChem BioAssay.
For some of these results: Potency and affinity values are given separately. Active and inactive are the calls of the source.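 The calls were made as follows, unless noted: active = primary screen activator hit with a dose response curve and TRPC4 channel activation at any tested dose; inactive = no activation, no dose response, or not a primary hit.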

Tests used:
[1] = test system: TRPC4 beta (transient receptor potential cation channel C4), mouse; assay: activators of mouse TRPC4 channel, confirmation, cell-based, Fluo4 calcium, HEK293 TRPC4beta/mu-opioid, duplicates, 10 µM (AID 2426;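 active = fluorescence ratio normalized to control raised more than 50% in primary screen plus both repeat runs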); settings: Fluo4 calcium fluorescence, at 10 µM; active compounds read high
[2] = test system: transient receptor potential cation channel C4 beta (TRPC4), mouse; assay: activators of mouse TRPC4 channel, confirmation, cell-based, second round, Fluo4, HEK293 TRPC4beta/mu-opioid, 1 µM (AID 2461;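 active = primary screen active and over 50% activation in each of two duplicate runs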); settings: Fluo4 calcium fluorescence, at 1 µM; active compounds read high
[3] = test system: TRPC4 (transient receptor potential cation channel C4 beta), mouse; assay: positive allosteric modulators of mouse TRPC4, confirmation, cell-based, second round, Fluo-4, HEK293 TRPC4beta/mu-opioid, 1 µM (AID 2554;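 active = primary screen hit whose fluorescence ratio, in both repeats, exceeds the weak agonist control mean by 3 SD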); settings: DAMGO EC20, Fluo-4 calcium flux, at 1 µM; active compounds read high
[4] = test system: TRPC4 beta (transient receptor potential cation channel C4), mouse; assay: positive allosteric modulators of mouse TRPC4, confirmation, cell-based, Fluo-4, HEK293 TRPC4beta/mu-opioid (AID 2555;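 active = primary screen hit whose calcium fluorescence ratio, in both repeats, exceeds the weak agonist control mean by 3 SD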); settings: DAMGO EC20, Fluo-4 calcium flux, at 10 µM; active compounds read high
[5] = target: Short transient receptor potential channel 4 (Mus musculus) (UniProt Q9QUQ5); assay: inhibitors of mouse TRPC4 channel, confirmation, cell-based, Fluo4, HEK293 TRPC4beta/mu-opioid (AID 2636;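 active = calcium signal cut by more than 3 SD below the full-agonist control yet still positive, in both repeats and the earlier primary screen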); settings: DAMGO, Fluo4 calcium flux, at 10 µM; active compounds read high
Sequence of Short transient receptor potential channel 4 (Mus musculus) (Q9QUQ5 whole entry, looked up): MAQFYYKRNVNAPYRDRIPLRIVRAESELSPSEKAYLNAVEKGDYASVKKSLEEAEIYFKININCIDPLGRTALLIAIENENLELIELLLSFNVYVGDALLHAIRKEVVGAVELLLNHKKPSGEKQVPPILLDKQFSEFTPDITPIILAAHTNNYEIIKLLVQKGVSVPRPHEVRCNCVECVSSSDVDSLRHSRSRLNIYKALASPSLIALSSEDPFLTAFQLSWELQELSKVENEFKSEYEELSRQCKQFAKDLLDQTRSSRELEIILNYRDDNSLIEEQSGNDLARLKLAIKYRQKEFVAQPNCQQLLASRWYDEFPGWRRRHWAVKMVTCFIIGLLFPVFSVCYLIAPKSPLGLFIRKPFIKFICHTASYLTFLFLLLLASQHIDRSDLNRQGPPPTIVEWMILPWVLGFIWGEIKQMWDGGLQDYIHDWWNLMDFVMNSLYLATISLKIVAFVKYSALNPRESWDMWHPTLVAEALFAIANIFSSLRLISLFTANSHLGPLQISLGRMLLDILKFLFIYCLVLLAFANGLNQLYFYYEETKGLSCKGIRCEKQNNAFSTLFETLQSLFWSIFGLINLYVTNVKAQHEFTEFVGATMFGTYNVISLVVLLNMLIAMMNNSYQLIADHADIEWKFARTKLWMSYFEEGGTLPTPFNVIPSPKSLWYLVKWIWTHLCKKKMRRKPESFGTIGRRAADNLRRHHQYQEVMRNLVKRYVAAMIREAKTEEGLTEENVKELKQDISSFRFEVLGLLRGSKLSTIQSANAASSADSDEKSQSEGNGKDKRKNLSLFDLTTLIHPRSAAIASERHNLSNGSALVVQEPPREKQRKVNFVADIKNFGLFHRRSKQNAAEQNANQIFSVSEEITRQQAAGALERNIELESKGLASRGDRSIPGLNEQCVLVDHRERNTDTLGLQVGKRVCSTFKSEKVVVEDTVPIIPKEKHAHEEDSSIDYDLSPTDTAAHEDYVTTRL

[6] = target: Short transient receptor potential channel 4 (Mus musculus) (UniProt Q9QUQ5); assay: inhibitors of mouse TRPC4 channel, confirmation, cell-based, second round, Fluo4, HEK293 TRPC4beta/mu-opioid, 1 µM (AID 2637;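 active = calcium signal ratio cut to more than 3 SD under the fully stimulated control mean yet still positive, in both repeats and the primary screen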); settings: Fluo4 calcium flux, DAMGO, at 1 µM; active compounds read high
[7] = target: Short transient receptor potential channel 4 (Mus musculus) (UniProt Q9QUQ5); assay: mouse TRPC4 channel activators, dose response, cell-based, HEK293 TRPC4/mu-opioid, Fluo-4 calcium (AID 434937)
[8] = target: Short transient receptor potential channel 4 (Mus musculus) (UniProt Q9QUQ5); assay: TRPC4 positive allosteric modulators, dose response, cell-based, HEK293 TRPC4/mu-opioid, Fluo-4 calcium, EC20 DAMGO (AID 434941;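 active = earlier screen potentiator hit that boosts the TRPC4 ion channel at some dose, with a dose response; inactive = no potentiation, no dose response, or not a prior hit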;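 also: calcium entry triggered by an EC20 dose of DAMGO at the co-expressed mu-opioid receptor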)
[9] = target: Short transient receptor potential channel 4 (Mus musculus) (UniProt Q9QUQ5); assay: mouse TRPC4 channel inhibitors, dose response, cell-based, HEK293 TRPC4/mu-opioid, Fluo-4 calcium (AID 434942;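 active = primary screen inhibitor hit that blocks the TRPC4 channel at some tested dose, yielding a dose curve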)
[10] = target: Short transient receptor potential channel 6 (Mus musculus) (UniProt Q61143); assay: inhibition of mouse TRPC6 channel, confirmation, selectivity assay for TRPC4 inhibitor project, cell-based, HEK293, membrane potential dye, duplicate (AID 434948;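 active = active in primary screen and both duplicates, each dropping signal beyond three positive-control SD with fluorescence still positive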); settings: HEK293 TRPC6, membrane potential dye fluorescence, at 10 µM, stimulated with maximal-effect acetylcholine; active compounds read high
Sequence of Short transient receptor potential channel 6 (Mus musculus) (Q61143 whole entry, looked up): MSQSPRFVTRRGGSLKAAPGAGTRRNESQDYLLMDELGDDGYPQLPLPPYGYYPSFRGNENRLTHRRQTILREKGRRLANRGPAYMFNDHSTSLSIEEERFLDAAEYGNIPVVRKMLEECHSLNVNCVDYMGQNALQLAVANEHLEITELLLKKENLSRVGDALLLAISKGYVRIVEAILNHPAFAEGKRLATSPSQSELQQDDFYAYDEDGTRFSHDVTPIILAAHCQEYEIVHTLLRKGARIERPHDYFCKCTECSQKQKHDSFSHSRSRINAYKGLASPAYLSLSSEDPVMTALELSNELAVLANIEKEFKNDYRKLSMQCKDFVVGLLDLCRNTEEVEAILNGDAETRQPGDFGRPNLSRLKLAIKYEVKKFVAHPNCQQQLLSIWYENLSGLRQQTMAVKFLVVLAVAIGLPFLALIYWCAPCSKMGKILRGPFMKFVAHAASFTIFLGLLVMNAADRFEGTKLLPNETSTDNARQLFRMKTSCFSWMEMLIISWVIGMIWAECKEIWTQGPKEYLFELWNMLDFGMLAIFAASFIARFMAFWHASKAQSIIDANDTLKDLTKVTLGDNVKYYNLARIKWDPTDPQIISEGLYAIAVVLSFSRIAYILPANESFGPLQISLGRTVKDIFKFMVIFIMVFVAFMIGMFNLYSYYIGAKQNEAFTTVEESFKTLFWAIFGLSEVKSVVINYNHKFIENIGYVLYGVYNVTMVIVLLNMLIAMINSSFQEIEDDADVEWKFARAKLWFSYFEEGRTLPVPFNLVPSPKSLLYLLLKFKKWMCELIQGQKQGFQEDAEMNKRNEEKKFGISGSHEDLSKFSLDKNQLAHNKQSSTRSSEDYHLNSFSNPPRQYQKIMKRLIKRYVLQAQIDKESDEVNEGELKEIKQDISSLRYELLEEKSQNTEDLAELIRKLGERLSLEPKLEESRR

[11] = target: Short transient receptor potential channel 6 (Mus musculus) (UniProt Q61143); assay: activation of mouse TRPC6 channel, confirmation, selectivity assay for TRPC4 activator project, cell-based, HEK293, membrane potential dye, duplicate (AID 434950;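 active = membrane potential signal rise above negative control mean plus 3 SD in both duplicates, also active in the earlier TRPC4 screen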;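 as to activation: 0% = buffer only wells and 100% = acetylcholine maximal-effect wells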); settings: HEK293 TRPC6, membrane potential fluorescence, at 10 µM; active compounds read high
[12] = target: Short transient receptor potential channel 6 (Mus musculus) (UniProt Q61143); assay: TRPC6 potentiation by TRPC4 potentiator hits, confirmation, selectivity assay for TRPC4 potentiator project, HEK293 cells, membrane potential dye, duplicate (AID 434952;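 active = compound raising the membrane signal above positive-control mean plus 3 SD in both repeats, and a primary screen hit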); settings: HEK293 TRPC6, membrane potential dye fluorescence, at 10 µM, maximal acetylcholine added after compound; active compounds read high
[13] = target: Short transient receptor potential channel 4 (Mus musculus) (UniProt Q9QUQ5); assay: calcium flux activators in TRPC4/5HT1a cells, counter-screen for TRPC4 activator project, cell-based, second counter screen, HEK293 TRPC4/5HT1a, Fluo-4 (AID 434977;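 active = calcium signal rise above buffer-control mean plus 5 SD in both duplicates, and also a hit in the primary screen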); settings: Fluo-4 calcium flux, at 10 µM; active compounds read high
[14] = calcium flux inhibitors in TRPC4/5HT1a cells, confirmation, counter-screen for TRPC4 inhibitor project, cell-based, second counter screen, HEK293 TRPC4/5HT1a, Fluo-4 (AID 434978;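 active = primary screen active whose calcium signal fell more than 3 SD beyond the full-serotonin control mean in both duplicate plates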;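 as to outcome: serotonin given first at submaximal then at maximal dose after compound preincubation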); settings: Fluo-4 calcium flux, at 10 µM, serotonin added to trigger calcium flux; active compounds read high
[15] = test system: TRPC4 (mouse), co-expressed with 5HT1a in HEK293; assay: calcium flux potentiators in TRPC4/5HT1a cells, confirmation, counter-screen for TRPC4 potentiator project, cell-based, second counter screen, HEK293 TRPC4/5HT1a, Fluo-4 (AID 434979;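 active = signal rise over 3 SD above mean of control wells given weak agonist, in both repeats and first screen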); settings: Fluo-4 calcium flux, at 10 µM, serotonin added at its EC20 dose; active compounds read high
[16] = calcium flux activation in mu-opioid HEK293 cells, confirmation, counter-screen for TRPC4 activator project, cell-based, HEK293 mu-opioid receptor line (AID 449723;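 active = hit in primary screen, with calcium signal over 5 SD above buffer well mean in both duplicates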;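 also: counter screen cells carry the mu-opioid receptor alone and lack TRPC4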); settings: Fluo-4 calcium fluorescence, at 10 µM; active compounds read high
[17] = calcium flux enhancement in mu-opioid HEK293 cells, confirmation, counter-screen for TRPC4 allosteric potentiator project, cell-based, HEK293 mu-opioid receptor line (AID 449724;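 active = calcium signal rise more than 3 SD above the low-dose agonist control mean, in both duplicate plates and the primary screen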); settings: Fluo-4 calcium flux, at 10 µM, compound added before EC20 DAMGO stimulus; active compounds read high

Cc1cc2cc(CN(Cc3cccs3)C(=S)NCc3ccco3)c(=O)[nH]c2cc1C
inactive: outcome [1] | outcome [2] | outcome [3] | outcome [4] | outcome [5] | outcome [6] | outcome [7] | outcome [8] | outcome [9] | outcome [10] | outcome [11] | outcome [12] | outcome [13] | outcome [14] | outcome [15] | outcome [16] | outcome [17]

Cc1ccc(/C=N/NC(=O)CSc2nc3ccccc3n2Cc2ccccc2)o1
inactive: outcome [1] | outcome [2] | outcome [3] | outcome [4] | outcome [5] | outcome [6] | outcome [7] | outcome [8] | outcome [9] | outcome [10] | outcome [11] | outcome [12] | outcome [13] | outcome [14] | outcome [15] | outcome [16] | outcome [17]

Oc1ccc(-c2[nH]ncc2-c2ccc(Br)cc2)c(O)c1
inactive: outcome [1] | outcome [2] | outcome [3] | outcome [4] | outcome [5] | outcome [6] | outcome [7] | outcome [8] | outcome [9] | outcome [10] | outcome [11] | outcome [12] | outcome [13] | outcome [14] | outcome [15] | outcome [16] | outcome [17]

CCCCc1ccc(NC(=O)CSc2nnc(C)c(=O)n2N)cc1
active: potentiation [4] 14% | potentiation [15] 43.5%
inactive: outcome [1] | outcome [2] | outcome [3] | outcome [5] | outcome [6] | outcome [7] | outcome [8] | outcome [9] | outcome [10] | outcome [11] | outcome [12] | outcome [13] | outcome [14] | outcome [16] | outcome [17]

OC1(c2ccc(Br)cc2)CN(c2ccccc2)C2=[N+]1CCS2 (stereo not drawn)
inactive: outcome [1] | outcome [2] | outcome [3] | outcome [4] | outcome [5] | outcome [6] | outcome [7] | outcome [8] | outcome [9] | outcome [10] | outcome [12] | outcome [13] | outcome [14] | outcome [15] | outcome [16] | outcome [17]
active: activation [11] 36.5%

CN(CC(=O)Nc1ccc(F)cc1)C(=O)COC(=O)C1CCN(c2ccc(C(F)(F)F)cn2)CC1
inactive: outcome [1] | outcome [2] | outcome [3] | outcome [4] | outcome [6] | outcome [7] | outcome [8] | outcome [9] | outcome [10] | outcome [11] | outcome [12] | outcome [13] | outcome [15] | outcome [16] | outcome [17]
active: inhibition [5] 70% | inhibition [14] 36.3%

CC(CCc1ccc(O)cc1)N(C)CCc1ccccc1 (stereo not drawn)
inactive: outcome [1] | outcome [2] | outcome [3] | outcome [4] | outcome [5] | outcome [6] | outcome [7] | outcome [8] | outcome [9] | outcome [10] | outcome [11] | outcome [12] | outcome [13] | outcome [14] | outcome [15] | outcome [16] | outcome [17]

Fc1ccc(Nc2ncnc3sc4c(c23)CCC4)cc1
active: potentiation [3] 22% | potentiation [15] 50%
inactive: outcome [1] | outcome [2] | outcome [4] | outcome [5] | outcome [6] | outcome [7] | outcome [8] | outcome [9] | outcome [10] | outcome [11] | outcome [12] | outcome [13] | outcome [14] | outcome [16] | outcome [17]

Cc1cc(C(C)(C)C)cc(S(=O)(=O)Nc2cccc(C(=O)O)c2)c1C
inactive: outcome [1] | outcome [2] | outcome [3] | outcome [5] | outcome [6] | outcome [7] | outcome [8] | outcome [9] | outcome [10] | outcome [11] | outcome [12] | outcome [13] | outcome [14] | outcome [16] | outcome [17]
active: potentiation [4] 9% | potentiation [15] 19%

N=c1c(C(=O)NCc2ccc(F)cc2)cc2c(=O)n3ccccc3nc2n1Cc1ccco1
active: potentiation [4] 17%
inactive: outcome [1] | outcome [2] | outcome [3] | outcome [5] | outcome [6] | outcome [7] | outcome [8] | outcome [9] | outcome [10] | outcome [11] | outcome [12] | outcome [13] | outcome [14] | outcome [15] | outcome [16] | outcome [17]

CC(C)c1ccc(OCc2ccc(C(=O)N3CCCC3)o2)cc1
inactive: outcome [1] | outcome [2] | outcome [3] | outcome [5] | outcome [6] | outcome [7] | outcome [8] | outcome [9] | outcome [10] | outcome [11] | outcome [12] | outcome [13] | outcome [14] | outcome [15] | outcome [16] | outcome [17]
active: potentiation [4] 39%

O=C(NCCCN1CCCC1=O)c1ccc(CNS(=O)(=O)c2ccc(F)cc2)cc1
active: potentiation [15] 14.7%
inactive: outcome [1] | outcome [2] | outcome [3] | outcome [4] | outcome [5] | outcome [6] | outcome [7] | outcome [8] | outcome [9] | outcome [10] | outcome [11] | outcome [12] | outcome [13] | outcome [14] | outcome [16] | outcome [17]

Cc1cc(C)c(C)c(OCCCOc2cccc3cccnc23)c1
inactive: outcome [1] | outcome [2] | outcome [3] | outcome [4] | outcome [5] | outcome [6] | outcome [7] | outcome [8] | outcome [9] | outcome [10] | outcome [11] | outcome [12] | outcome [13] | outcome [14] | outcome [16] | outcome [17]
active: potentiation [15] 19%

CCCc1ccc(OCc2ccc(C(=O)N3CCCC3)o2)cc1
inactive: outcome [1] | outcome [2] | outcome [3] | outcome [5] | outcome [6] | outcome [7] | outcome [8] | outcome [9] | outcome [10] | outcome [11] | outcome [12] | outcome [13] | outcome [14] | outcome [16] | outcome [17]
active: potentiation [4] 23% | potentiation [15] 31.2%
